FMDV inh – High Throughput Screening for Foot and Mouth Disease Virus Antivirals | actives 1.2% (n = 410,000) | AID 1159524, 2015 | Potency, µM (titrated, usually from 57.9 µM), inactives show at the highest dose activity change, negative = inhibition, most hits filed as inhibitors | FMDV antiviral cell-based qHTS; calls by dose curve; tested in HEK293T cells; note: read-out not given here; potency is the fitted concentration of half-maximal effect; nearly all actives have a fitted effect of over 45% in size
MARV entry inh – qHTS for inhibitors of binding or entry into cells for Marburg Virus | Marburg virus pseudotyped entry inhibition, cell reporter | Potency, µM (top dose mostly 37.8 µM), inactives show at the highest dose activity change, negative = inhibition, most hits filed as inhibitors | actives 1.8% (n = 300,000); calls by dose curve; tested in HEK293 cells; note: potency is the fitted concentration of half-maximal effect
Lassa entry inh – qHTS for Inhibitors of binding or entry into cells for Lassa Virus. actives 1.2% (n = 300,000). Potency, µM (series often up to 37.9 µM), without a hit: at the highest dose activity change, negative = inhibition, most hits filed as inhibitors. AID 540256, 2011. Lassa virus pseudotype entry inhibition, cell reporter; calls by dose curve; tested in HEK293 cells; note: potency is the fitted concentration of half-maximal effect; nearly all actives have a fitted effect of over 50% in size
HCMV antiviral – qHTS Assay for inhibitors of the human cytomegalovirus (HCMV) | HFF cells, HCMV-luciferase reporter, 72 h; active compounds read low | activity change, negative = inhibition, % at 57.5 µM | actives 4.5% (n = 410,000) | AID 1259415, 2018; in the data active = activity change below about -60%; inconclusive = no clear call, values can overlap the other calls; inactive = above about -39%
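Cell-based, HFFs, 1000 cells/well, 16 h 37C; cpds in DMSO + HCMV-luc, MOI 1 PFU/cell; 72 h 37C; OneGlo luminescence after 5 min RT; norm. to buffer vs Salinomycin 10uM.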
The depositor's hits bear a star; u = inconclusive; x = not tested or not shown; + = active, no number; ! = not active in a repeat; [ ] = remark or other dose. Shown are actives, neighbours in structure and some others; about 6.2% of the full set was active somewhere. % is set by controls: 0 for no effect and ±100 for the full control effect.

SMILES | FMDV inh | MARV entry inh | Lassa entry inh | HCMV antiviral
C1=C(CCNc2ncnc3c2[nH]c2ccccc23)CCCC1 | -1.3% | u | u | -90.5*
COc1cccc(C(=O)c2cn(CC(=O)Nc3ccc4c(c3)OCCO4)c3nc(C)ccc3c2=O)c1 | 0.0% | x | -8.8%[46.1 µM] | 18.7
C=CCn1c(C)cc(C(=O)COC(=O)c2ccc3c(c2)NC(=O)CS3)c1C | u | 11.2µM* | u | u
CC(=O)NC(NC(=S)Nc1ccc(C)cc1C)C(Cl)(Cl)Cl (stereo unspecified) | -9.0% | x | x | 5.3
CCOc1ccccc1Nc1nnc(-c2cc3cc(OC)ccc3oc2=O)s1 | -27.1% | x | u | -1.7
COc1cc(C(=O)NCc2cccnc2)ccc1OCC(=O)Nc1cccc(C(F)(F)F)c1 | 11.2µM* | u | u | -73.2*
CCOc1c(CNCCSc2nnnn2C)cccc1OC | -6.3% | -25.3%[46.1 µM] | 22.2%[46.1 µM] | 7.6
COc1cc(NC(=O)N2CCC3(CC2)Nc2ccccc2-n2cccc23)cc(OC)c1OC | u | x | -28.8%[46.1 µM] | 34.7
Fc1ccc(NC(=S)Nc2nccs2)cc1 | 55.3% | x | x | -115.0*
COc1ccc(-c2csc(C(O)c3cccc(OC)c3)n2)cc1 (stereo unspecified) | -13.3% | x | x | -67.7*
COc1cc(C(=O)OCC(=O)Nc2ccc(SC(F)F)cc2)cc(OC)c1OC | 35.5µM* | u | 0.0% | 14.3
COc1ccc2[nH]cc(CCN(C)C)c2c1 | -23.4% | u | x | -8.6
O=C(Nc1ccc(Cl)cc1C(F)(F)F)c1cc(S(=O)(=O)NCc2ccccc2)ccc1F | 16.8% | x | -3.4%[46.1 µM] | u
CCN1C(=O)[C@@H]2[C@H]3[C@H](O)[C@H](O)CC(=NO[C@@H]4O[C@H](COC(C)=O)[C@@H](OC(C)=O)[C@H](OC(C)=O)[C@@H]4OC(C)=O)[C@@H]3CC[C@H]2C1=O | x | 12.1%[14.2 µM] | x | x
COc1ccc(CCNc2ncnc3c2cnn3-c2cc(Cl)ccc2C)cc1 | 17.8µM* | x | u | -61.2*
CN(C)c1ccc(C(=O)NCc2ccc3c(c2)OCO3)cc1 | 68.0% | u | -10.5% | 51.5
CC1(C)CC(C(CCN(Cc2ccccc2)C(=O)c2ccco2)c2ccc(F)cc2)CCO1 (stereo unspecified) | 14.1µM* | u | u | -8.2
CCOc1ccc(-n2nc3ccc(NC(=O)c4ccc5c(c4)OCCO5)cc3n2)cc1 | x | u | u | -70.6*
CCCNC(=O)OC[C@H]1O[C@H](CCON=Cc2ccc(C(=O)N3[C@H](C(=O)OC)CC[C@H](C)[C@@H]3c3ccc(C)cc3)cc2)C=C[C@H]1Oc1ccc(OC)cc1 | x | -28.4%[14.2 µM] | -24.1%[14.3 µM] | x
Cc1noc(/C=C/c2nn(C)cc2Cl)c1[N+](=O)[O-] | u | x | x | -98.4*
O=C(NC1CCCN(Cc2ccc(Cl)cc2)C1)c1cnc2ccccn2c1=O (stereo unspecified) | -28.6% | u | u | -64.9*
O=c1oc2ccccc2cc1-c1csc(Nc2nc3c(F)cccc3s2)n1 | 7.08µM* | u | u | -27.6
O=C(Nc1nnc(SCc2ccc(F)cc2)s1)c1ccccn1 | -9.6% | u | u | -98.5*
COc1ccc(CCNC(=O)c2cnn(-c3nccc(-c4cccs4)n3)c2C)cc1OC | 24.5% | x | x | x
COc1cc(/C=N/OCC(=O)Nc2ccc(OC(F)F)cc2)ccc1OCc1ccccc1 | 0.3% | 7.08µM* | u | 12.4
SMILES | FMDV inh | MARV entry inh | Lassa entry inh | HCMV antiviral
COc1ccc(Cn2c(SCc3cc(C)ccc3C)nc3cc(OC)c(OC)cc3c2=N)cc1 | u | 4.61µM* | 6.51µM* | -23.2
O=C(O)c1cccc(C(=O)O)c1S(=O)Cc1ccccc1 (stereo unspecified) | x | x | x | -66.0*
COc1cccc2cc(-c3nnc(Nc4ccccc4C)s3)c(=O)oc12 | 43.3% | x | 7.3%[46.1 µM] | 65.2
COC[C@@H](O)[C@H]1OCc2ccccc2[C@H]1C=Cc1ccccc1 | x | 6.8%[14.2 µM] | x | x
C/C(N)=C(/C#N)C(=O)COc1ncnc2ccccc12 | 10.3% | 22.7% | 8.1% | 13.8
Cc1ccc(S(=O)(=O)N(C)c2ccc(C(=O)NCC3CCCO3)cc2)cc1 (stereo unspecified) | 0.0% | 2.0% | -7.1% | -102.3*
O=C(CCCOc1ccc(Cl)cc1Cl)N/N=C/c1ccc(Cl)cc1 | -2.5% | u | u | 23.9
COc1cc(C2C(C(=O)Nc3ccccc3)=C(C)Nc3nnnn32)cc(OC)c1OC (stereo unspecified) | 5.6% | 22.2%[46.1 µM] | -1.0%[46.1 µM] | -105.9*
O=S(=O)(/C=C/c1ccccc1)N1CCN(c2nc(-c3cccnc3)nc3ccccc23)CC1 | -19.7% | 11.2µM* | u | u
CCn1c(=N)n(CC(O)COc2ccc(C)cc2)c2ccccc21 (stereo unspecified) | 0.0% | u | 8.7% | -16.3
CCN1CCCC1CNC(=O)c1cnn(-c2nccc(-c3cc4ccccc4o3)n2)c1C1CC1 (stereo unspecified) | -11.1% | x | x | x
Cc1ccc(/C=C/c2nc3ccccc3n2S(=O)(=O)c2ccc(Br)cc2)cc1 | -65.3% | x | u | -89.0*
O=C(CSc1nc(Nc2ccc(F)cc2)c2ccccc2n1)c1ccc(F)cc1 | -23.5% | x | -31.2%[46.1 µM] | 29.9
COc1ccc(-c2cc(C(=O)NCc3ccc(F)cc3)c3c(-c4ccc(F)cc4)[nH]nc3n2)cc1OC | -24.2% | x | u | -101.0*
O=C(O)c1cnn(-c2ccccc2)c1C(F)(F)F | 2.0% | u | 22.2% | -79.7*
CCOc1ccc2nc(NC(=O)CSc3nnc(-c4ccncc4)n3CC3CCCO3)sc2c1 (stereo unspecified) | 26.5% | 7.1% | 4.3% | 12.9
CC(=O)Nc1nc(-c2ccc3c(c2)CCO3)cs1 | 15.3% | x | x | -76.2*
CC1=Nc2cc(C(=O)O)ccc2Sc2ccc(C)cc21 | 0.0% | -2.6%[46.1 µM] | 13.3%[46.1 µM] | -10.7
COc1ccc(NC(=S)Nc2cccc([N+](=O)[O-])c2)cc1 | 20.8% | u | 5.5% | -96.3*
COc1ccc(C(=O)/C=C2/C(=O)Nc3ccccc32)c(OC)c1 | u | u | u | -100.1*
Cc1ccc(CNC(=O)CC(C)CC2=NS(=O)(=O)c3ccccc3N2)cc1 (stereo unspecified) | -11.0% | x | 3.0%[46.1 µM] | 2.1
Cc1cc(C(=O)NC2CCCc3c2cnn3-c2ccc(C(C)(C)C)cc2)nn1C (stereo unspecified) | u | u | u | -78.5*
COc1ccc(CCNc2nc(-c3cccnc3)nc3ccccc23)cc1OC | -19.6% | 8.91µM* | u | 4.2
Cn1c(=O)n(CCc2ccccc2)c(=O)c2c1nc1n2CCCN1CCc1ccccc1 | u | u | u | -3.4
CCN1CCN(CCCOc2ccccc2-c2ccccc2)CC1 | -10.4% | u | u | u
SMILES | FMDV inh | MARV entry inh | Lassa entry inh | HCMV antiviral
Cn1ncc(Cl)c1C(=O)NCc1ccc(Cl)cc1 | u | -14.5% | -14.7% | -71.9*
Cn1c(=O)c2c(nc(Cl)n2CC(=O)NC2(C#N)CCCCC2)n(C)c1=O | -14.9% | 20.3% | 25.0% | -101.3*
COc1ccc(C2CC(=O)c3cnc(Nc4cc(C)cc(C)c4)nc3C2)cc1 (stereo unspecified) | 0.2% | -11.5% | 0.461µM* | -13.7
Cc1cccc(C(=O)Nc2ccc(NC(=O)c3cccc(C)c3)cc2)c1 | 0.0% | x | x | -27.7
CC(=O)N1CC(C)Sc2ccc(S(=O)(=O)NCCc3ccccc3)cc21 (stereo unspecified) | -3.9% | x | x | +
O=C(Nc1nc(-c2ccccc2)cs1)C1CCCN(S(=O)(=O)c2cccc([N+](=O)[O-])c2)C1 (stereo unspecified) | -21.1% | u | u | 0.9

High-throughput results (PubChem BioAssay)
